Measurements reported in PubChem BioAssay (NCI).
The panel holds about 83,000 compounds, 20% with a hit somewhere; the sample as a whole holds those more often.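 Method: cells in 96-well plates; compound added at one concentration; 48 h incubation; percent growth measured; values under 10 scored active.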 Activity calls are given as the source filed them.

Key:
Test in all cases: NCI-60 one-dose screen, 48 h (100 = growth as untreated, 0 = no growth, -100 = all killed)
Settings in all cases: 10 µM unless noted
SK-MEL-2 melanoma = test system: SK-MEL-2 melanoma
EKVX NSCLC = test system: EKVX NSCLC
SN12C renal = test system: SN12C renal
UO-31 renal = test system: UO-31 renal
TK-10 renal = test system: TK-10 renal
ACHN renal = test system: ACHN renal
CAKI-1 renal = test system: CAKI-1 renal
A498 renal = test system: A498 renal
CCRF-CEM leukemia = test system: CCRF-CEM leukemia
MOLT-4 leukemia = test system: MOLT-4 leukemia
RPMI-8226 leukemia = test system: RPMI-8226 leukemia
OVCAR-8 ovarian = test system: OVCAR-8 ovarian
OVCAR-5 ovarian = test system: OVCAR-5 ovarian
OVCAR-4 ovarian = test system: OVCAR-4 ovarian
SK-OV-3 ovarian = test system: SK-OV-3 ovarian
IGROV1 ovarian = test system: IGROV1 ovarian
OVCAR-3 ovarian = test system: OVCAR-3 ovarian
HS 578T breast = test system: HS 578T breast
NCI/ADR-RES ovarian = test system: NCI/ADR-RES ovarian

Measured: growth

CC1=C([Se]CC(OC(=O)CC[Se]c2ccccc2)C(=O)NCCCCCC(=O)OCc2ccccc2)C(=O)c2ccccc2C1=O (centres undefined)
active: CCRF-CEM leukemia 9.75% | OVCAR-3 ovarian -3.7% | HS 578T breast -13.4%
inactive: SK-MEL-2 melanoma 47.8% | EKVX NSCLC 27.1% | SN12C renal 13.4% | UO-31 renal 15.4% | TK-10 renal 40.9% | ACHN renal 23.8% | CAKI-1 renal 32.2% | A498 renal 71.9% | MOLT-4 leukemia 17.1% | RPMI-8226 leukemia 49.1% | OVCAR-8 ovarian 10.6% | OVCAR-5 ovarian 39.7% | OVCAR-4 ovarian 42.5% | SK-OV-3 ovarian 39.4% | IGROV1 ovarian 15.9% | NCI/ADR-RES ovarian 11.9%

COc1cc(C2CC(=O)Nc3c2c(C)nn3-c2nc3ccccc3[nH]2)cc2c1OCC(=O)N2 (centres undefined)
active: MOLT-4 leukemia -20.1%
inactive: SK-MEL-2 melanoma 68.1% | EKVX NSCLC 79.3% | SN12C renal 76.3% | UO-31 renal 51.9% | TK-10 renal 87.3% | ACHN renal 70.4% | CAKI-1 renal 95.1% | A498 renal 21.4% | CCRF-CEM leukemia 12.7% | RPMI-8226 leukemia 74.1% | OVCAR-8 ovarian 34.9% | OVCAR-5 ovarian 101% | OVCAR-4 ovarian 73.2% | SK-OV-3 ovarian 28.6% | IGROV1 ovarian 60.4% | OVCAR-3 ovarian 13.6% | HS 578T breast 26.7% | NCI/ADR-RES ovarian 93.2%

N=C1CCC(=N)c2c1c(O)c1ccccc1c2O
inactive: SK-MEL-2 melanoma 117% | EKVX NSCLC 82.1% | SN12C renal 105% | UO-31 renal 101% | TK-10 renal 127% | ACHN renal 87% | CAKI-1 renal 56% | A498 renal 100% | CCRF-CEM leukemia 98.4% | MOLT-4 leukemia 81.1% | RPMI-8226 leukemia 80.2% | OVCAR-8 ovarian 109% | OVCAR-5 ovarian 124% | OVCAR-4 ovarian 95.2% | SK-OV-3 ovarian 84.7% | IGROV1 ovarian 80.1% | OVCAR-3 ovarian 73.1% | HS 578T breast 82.8% | NCI/ADR-RES ovarian 119%

COc1c(CCC[P+](c2ccccc2)(c2ccccc2)c2ccccc2)cc2c(c1OC)OCO2
inactive: EKVX NSCLC 15.6% | UO-31 renal 86.6% | ACHN renal 55.6% | CAKI-1 renal 31.9% | CCRF-CEM leukemia 29.7% | MOLT-4 leukemia 33.3% | OVCAR-5 ovarian 30.4% | SK-OV-3 ovarian 14.1% | IGROV1 ovarian 21.2% | HS 578T breast 11.7% | NCI/ADR-RES ovarian 103%
active: SK-MEL-2 melanoma -24.2% | SN12C renal 2.66% | TK-10 renal 2.13% | A498 renal -9.74% | RPMI-8226 leukemia 8.37% | OVCAR-8 ovarian 8.63% | OVCAR-4 ovarian 6.3% | OVCAR-3 ovarian 7.21%

COc1ccc(S(=O)(=O)NCCNc2nccc(-c3c(-c4cccc(F)c4)nc4sccn34)n2)cc1
inactive: SK-MEL-2 melanoma 58.1% | EKVX NSCLC 39.7% | SN12C renal 30.7% | UO-31 renal 20.3% | TK-10 renal 55.8% | ACHN renal 15.8% | CAKI-1 renal 28.2% | A498 renal 43.1% | CCRF-CEM leukemia 32.3% | MOLT-4 leukemia 33.9% | RPMI-8226 leukemia 27.8% | OVCAR-8 ovarian 36.6% | OVCAR-5 ovarian 62.9% | OVCAR-4 ovarian 38.9% | SK-OV-3 ovarian 54.3% | IGROV1 ovarian 14.8% | OVCAR-3 ovarian 49.1% | HS 578T breast 31.4% | NCI/ADR-RES ovarian 30.3%

C=C(C)[C@@H]1CC[C@]2(C)[C@H](CC=C3[C@@H]4CC(C)(C)CC[C@]4(C(N)=O)CC[C@]32C)[C@@]1(C)CCC#N
inactive: EKVX NSCLC 46.1% | UO-31 renal 17.6% | TK-10 renal 12.7% | ACHN renal 20.8% | CAKI-1 renal 18.4% | CCRF-CEM leukemia 39.8% | MOLT-4 leukemia 24.1% | OVCAR-8 ovarian 26.5% | OVCAR-5 ovarian 47% | OVCAR-4 ovarian 20% | SK-OV-3 ovarian 48.1% | IGROV1 ovarian 53.1% | OVCAR-3 ovarian 23.5% | HS 578T breast 51% | NCI/ADR-RES ovarian 35%
active: SK-MEL-2 melanoma -0.287% | SN12C renal -48.1% | A498 renal 7.55% | RPMI-8226 leukemia 6.44%

Cc1ccc(Nc2ccc(Nc3ccc(C)cc3)c3c2C(=O)c2cccc(O)c2C3=O)cc1
active: IGROV1 ovarian -12.9%
inactive: SK-MEL-2 melanoma 65.5% | EKVX NSCLC 91.6% | SN12C renal 98% | UO-31 renal 64.7% | TK-10 renal 137% | ACHN renal 91% | CAKI-1 renal 104% | A498 renal 116% | CCRF-CEM leukemia 93.2% | MOLT-4 leukemia 104% | RPMI-8226 leukemia 88.7% | OVCAR-8 ovarian 97.8% | OVCAR-5 ovarian 82.1% | OVCAR-4 ovarian 105% | SK-OV-3 ovarian 87.5% | OVCAR-3 ovarian 121% | HS 578T breast 99% | NCI/ADR-RES ovarian 99.8%

COc1ccccc1N1C(=O)/C(=C/C2=Cc3ccccc3OC2)SC1=S
inactive: SK-MEL-2 melanoma 110% | EKVX NSCLC 95.3% | SN12C renal 97.4% | UO-31 renal 88.3% | TK-10 renal 84.3% | ACHN renal 96.9% | CAKI-1 renal 85.2% | A498 renal 40.7% | CCRF-CEM leukemia 90.5% | MOLT-4 leukemia 94.6% | RPMI-8226 leukemia 91.4% | OVCAR-8 ovarian 102% | OVCAR-5 ovarian 99.2% | OVCAR-4 ovarian 83.2% | SK-OV-3 ovarian 95.2% | IGROV1 ovarian 97.2% | OVCAR-3 ovarian 101% | HS 578T breast 94.6% | NCI/ADR-RES ovarian 109%

CN(C)CCNc1nc2ccccc2c2c1c1c(n2Cc2ccccc2)-c2ccccc2C1=O
active: SK-MEL-2 melanoma -74.6% | EKVX NSCLC -87.8% | SN12C renal -89.1% | UO-31 renal -77.8% | TK-10 renal -80% | ACHN renal -98.4% | CAKI-1 renal -80.1% | A498 renal -96.4% | CCRF-CEM leukemia -60.6% | MOLT-4 leukemia -84.3% | RPMI-8226 leukemia -72.7% | OVCAR-8 ovarian -53% | OVCAR-5 ovarian -74.7% | OVCAR-4 ovarian -93.6% | SK-OV-3 ovarian -92.5% | IGROV1 ovarian -72.9% | OVCAR-3 ovarian -79.2% | HS 578T breast -90.4% | NCI/ADR-RES ovarian -72.6%

CC(C)C(=O)Nc1n[nH]c2cc(-c3cccc(NS(=O)(=O)C4CC4)c3)ccc12
inactive: SK-MEL-2 melanoma 78% | EKVX NSCLC 71.7% | SN12C renal 77.7% | UO-31 renal 56.7% | TK-10 renal 94.9% | ACHN renal 70% | CAKI-1 renal 71.2% | A498 renal 100% | CCRF-CEM leukemia 72.4% | MOLT-4 leukemia 57.8% | RPMI-8226 leukemia 66.1% | OVCAR-8 ovarian 82.2% | OVCAR-5 ovarian 87.4% | OVCAR-4 ovarian 52.8% | SK-OV-3 ovarian 62.3% | IGROV1 ovarian 64.6% | OVCAR-3 ovarian 57.8% | HS 578T breast 77.7% | NCI/ADR-RES ovarian 98.1%

O=C1Nc2ccccc2/C1=C/c1cn(C(=O)c2c(Cl)cccc2Cl)c2ccccc12
inactive: SK-MEL-2 melanoma 39.9% | EKVX NSCLC 81.5% | SN12C renal 56.1% | UO-31 renal 50.7% | TK-10 renal 90.7% | ACHN renal 43.6% | CAKI-1 renal 18.7% | A498 renal 52.5% | CCRF-CEM leukemia 70.5% | MOLT-4 leukemia 43.9% | RPMI-8226 leukemia 51.8% | OVCAR-8 ovarian 52.3% | OVCAR-5 ovarian 85% | OVCAR-4 ovarian 50.4% | SK-OV-3 ovarian 71.8% | IGROV1 ovarian 25.8% | OVCAR-3 ovarian 43% | HS 578T breast 64.7% | NCI/ADR-RES ovarian 57.7%

COc1ccc(-c2[nH]c(=S)n(C(CC3(C)NCC(=O)N3n3c(-c4ccccc4)cc(C)nc3=S)c3ccc(OC)cc3)c(=O)c2Br)cc1 (centres undefined)
active: A498 renal -10.4% | RPMI-8226 leukemia -7.13%
inactive: SK-MEL-2 melanoma 73.5% | EKVX NSCLC 60.5% | SN12C renal 65.5% | UO-31 renal 38.6% | TK-10 renal 63.5% | ACHN renal 67.5% | CAKI-1 renal 31.4% | CCRF-CEM leukemia 57.5% | MOLT-4 leukemia 54.6% | OVCAR-8 ovarian 71.2% | OVCAR-5 ovarian 83.4% | OVCAR-4 ovarian 54.9% | SK-OV-3 ovarian 62.4% | IGROV1 ovarian 50.6% | OVCAR-3 ovarian 67.5% | HS 578T breast 40.7% | NCI/ADR-RES ovarian 80.3%

Cc1ccccc1NC(=O)N/C(N)=N/c1nc(C)c(C)s1
active: A498 renal -17.7% | RPMI-8226 leukemia 6% | OVCAR-3 ovarian -1.03% | NCI/ADR-RES ovarian 9.02%
inactive: SK-MEL-2 melanoma 53.9% | EKVX NSCLC 55% | SN12C renal 39.7% | UO-31 renal 54.9% | TK-10 renal 70.3% | ACHN renal 46.5% | CAKI-1 renal 31.1% | CCRF-CEM leukemia 13.3% | MOLT-4 leukemia 30.1% | OVCAR-8 ovarian 30.8% | OVCAR-5 ovarian 41.4% | OVCAR-4 ovarian 49.7% | SK-OV-3 ovarian 45.2% | IGROV1 ovarian 36.2% | HS 578T breast 23.6%

O=C(CSc1nccc(Nc2ccc(S(=O)(=O)Nc3nccs3)cc2)n1)c1ccc(F)cc1
inactive: SK-MEL-2 melanoma 105% | EKVX NSCLC 97.5% | SN12C renal 110% | UO-31 renal 75.8% | TK-10 renal 110% | ACHN renal 103% | CAKI-1 renal 96.4% | A498 renal 109% | CCRF-CEM leukemia 108% | MOLT-4 leukemia 115% | RPMI-8226 leukemia 108% | OVCAR-8 ovarian 98.1% | OVCAR-5 ovarian 106% | OVCAR-4 ovarian 99.2% | SK-OV-3 ovarian 97.6% | IGROV1 ovarian 106% | OVCAR-3 ovarian 111% | HS 578T breast 97.9% | NCI/ADR-RES ovarian 101%

COc1cc(OC)cc(C2CC(=O)Nc3c2c(C)nn3-c2nc3ccccc3[nH]2)c1 (centres undefined)
active: A498 renal -10.1% | CCRF-CEM leukemia 4.69% | MOLT-4 leukemia -8.06% | RPMI-8226 leukemia -8.64% | SK-OV-3 ovarian -2.88% | OVCAR-3 ovarian 7.11%
inactive: SK-MEL-2 melanoma 38.4% | EKVX NSCLC 17.7% | SN12C renal 20% | UO-31 renal 13.1% | TK-10 renal 24.2% | ACHN renal 19.3% | CAKI-1 renal 30.3% | OVCAR-8 ovarian 17.8% | OVCAR-5 ovarian 50.2% | OVCAR-4 ovarian 42.4% | IGROV1 ovarian 14.6% | HS 578T breast 27.1% | NCI/ADR-RES ovarian 64.3%

COc1ccc(Nc2nnc(SCc3ccccc3F)s2)cc1
inactive: SK-MEL-2 melanoma 82.9% | EKVX NSCLC 94.9% | SN12C renal 107% | UO-31 renal 78.6% | TK-10 renal 123% | ACHN renal 106% | CAKI-1 renal 103% | A498 renal 91.4% | CCRF-CEM leukemia 76.4% | MOLT-4 leukemia 94.8% | RPMI-8226 leukemia 71.6% | OVCAR-8 ovarian 100% | OVCAR-5 ovarian 92.8% | OVCAR-4 ovarian 99.4% | SK-OV-3 ovarian 90.9% | OVCAR-3 ovarian 111% | HS 578T breast 98% | NCI/ADR-RES ovarian 99.1%
active: IGROV1 ovarian 8.8%
